Results: PubChem BioAssay (NCI)
Compounds without any hit were thinned out: in the full panel of roughly 79,000, 15% have a hit. The source made the active and inactive calls. No stated cut-off is given here; in the data, active means growth inhibition above about 70%; inactive means the rest.

Key:
[1] = NCI Yeast Anticancer Drug Screen. Data for the rad52 strain (AID 147);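 further: 0% = growth of vehicle-treated control cultures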; conditions: S. cerevisiae rad52 mutant growth inhibition, stronger effect = higher value
Method in brief: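 Here a repair-compromised yeast strain receives each compound; its growth is then quantified and normalised to vehicle-only controls.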

[2] = NCI Yeast Anticancer Drug Screen. Data for the wt1 strain (AID 149);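 further: 0% = growth of vehicle-treated wt1 cultures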; conditions: S. cerevisiae wt1 strain (SPY 50644) growth inhibition, stronger effect = higher value
Method in brief: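 Measured: growth of wt1 yeast under compound versus vehicle treatment, reported as inhibition.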

[3] = NCI Yeast Anticancer Drug Screen. Data for the rad50EPP+ strain (AID 151);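 further: 0% = growth of vehicle-treated control cultures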; conditions: S. cerevisiae rad50 mutant strain, stronger effect = higher value
Method in brief: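 Read-out is yeast growth inhibition relative to vehicle; cells used were the rad50EPP+ strain.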

[4] = NCI Yeast Anticancer Drug Screen. Data for the mgt1 strain (AID 153); conditions: S. cerevisiae mgt1 mutant growth inhibition, stronger effect = higher value
Method in brief: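 Measured: inhibition of mgt1 yeast growth by compound, normalized to vehicle-treated cultures.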

[5] = NCI Yeast Anticancer Drug Screen. Data for the rad50 strain (AID 155);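 further: 0% = growth of vehicle-only cultures of the same strain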; conditions: S. cerevisiae rad50 strain growth inhibition, stronger effect = higher value
Method in brief: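 Growth of the mutant yeast was measured after compound exposure and referenced to vehicle-treated cultures.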

[6] = NCI Yeast Anticancer Drug Screen. Data for the mec2-1 strain (AID 157); conditions: S. cerevisiae mec2-1 strain, stronger effect = higher value
Method in brief: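 Using mec2-1 yeast: add compound, measure growth, express inhibition versus vehicle-treated cultures.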

[7] = NCI Yeast Anticancer Drug Screen. Data for the rad14 strain (AID 159);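 further: 0% = growth of vehicle-treated control cultures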; conditions: S. cerevisiae rad14 strain growth inhibition, stronger effect = higher value
Method in brief: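 Here, inhibition of yeast growth was measured after compound exposure, using a strain with a genetic defect in DNA damage repair and vehicle-treated cultures as the reference.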

[8] = NCI Yeast Anticancer Drug Screen. Data for the sgs1 mgt1 strain (AID 161);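 further: 0% = growth of cultures given vehicle only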; conditions: S. cerevisiae sgs1 mgt1 strain, stronger effect = higher value
Method in brief: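 Yeast cells carrying a defined DNA-repair defect were exposed to test compounds. Growth inhibition was measured relative to vehicle-treated controls.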

[9] = NCI Yeast Anticancer Drug Screen. Data for the CLN2oe strain (AID 163);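 further: 0% = growth of vehicle-only control cultures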; conditions: S. cerevisiae CLN2oe strain, stronger effect = higher value
Method in brief: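 Whole-cell yeast growth assay. A strain engineered for altered cell-cycle control received compound, and inhibition relative to vehicle-treated cultures was recorded.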

[10] = NCI Yeast Anticancer Drug Screen. Data for the cln2 rad14 strain (AID 165);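 further: 0% = growth equal to vehicle treated cultures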; conditions: S. cerevisiae cln2 rad14 strain, stronger effect = higher value
Method in brief: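 Yeast strain cln2 rad14, bearing defects in cell cycle control and DNA repair, serves as the test system; values reflect growth inhibition compared with vehicle.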

[11] = NCI Yeast Anticancer Drug Screen. Data for the bub3 strain (AID 167); conditions: S. cerevisiae bub3 mutant strain, stronger effect = higher value
Method in brief: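 Whole-cell yeast assay. The mutant strain was incubated with compounds, and growth inhibition was determined by comparison with vehicle-treated cells.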

[12] = NCI Yeast Anticancer Drug Screen. Data for the mlh1 strain (AID 171);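 further: 0% = growth of vehicle-treated control cultures of the same strain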; conditions: S. cerevisiae mlh1 strain growth inhibition, stronger effect = higher value
Method in brief: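 A yeast strain with a defined genetic lesion serves as the test organism. Cultures receive compound or vehicle, and growth is measured.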

[13] = NCI Yeast Anticancer Drug Screen. Data for the sgs1 strain (AID 173);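 further: 0% = growth of vehicle-only control cultures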; conditions: S. cerevisiae sgs1 mutant, stronger effect = higher value
Method in brief: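 A genetically defined yeast mutant is incubated with the test compound, and its growth is compared to that of the same strain given vehicle.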

[14] = NCI Yeast Anticancer Drug Screen. Data for the mlh1 rad18 strain (AID 175); conditions: S. cerevisiae mlh1 rad18 strain growth inhibition, stronger effect = higher value
Method in brief: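 Steps: expose repair-defective yeast to compound; measure growth; express inhibition against vehicle-treated controls.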

[15] = NCI Yeast Anticancer Drug Screen. Data for the rad18 strain (AID 177); conditions: S. cerevisiae rad18 mutant growth inhibition, stronger effect = higher value
Method in brief: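 Measured value is growth inhibition of a yeast strain bearing a DNA repair alteration, referenced to vehicle-treated cells.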

[16] = NCI Yeast Anticancer Drug Screen. Data for the wt2 strain (AID 169);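 further: 0% = growth of vehicle-treated yeast cultures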; conditions: S. cerevisiae wt2 strain growth inhibition, stronger effect = higher value
Method in brief: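 Treated yeast vs. vehicle-treated yeast: growth inhibition determined.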

[17] = at 5.0 µM (retest, dose inferred, filed as 0.5)
[18] = at 50.0 µM (retest, dose inferred, filed as 5.0)

Measured: growth inhibition

CC(C)=CCc1c2c(c(O)c3c(=O)c(-c4ccc(O)c(O)c4)coc13)C=CC(C)(C)O2
inactive: [1]; at 1.2 µM -32% | [1]; at 3.7 µM -19% | [2]; at 1.2 µM -20% | [2]; at 3.7 µM -32% | [3]; at 1.2 µM -63% | [3]; at 3.7 µM -42% | [3]; at 11.0 µM -21% | [3]; at 33.0 µM -8% | [3]; at 100.0 µM -31% | [4]; at 1.2 µM -55% | [4]; at 3.7 µM -33% | [5]; at 1.2 µM -36% | [5]; at 3.7 µM -17% | [5]; [17] -3% | [6]; at 1.2 µM -89% | [6]; at 3.7 µM -93% | [6]; [17] 30% | [7]; at 1.2 µM -72% | [7]; at 3.7 µM -68% | [8]; [17] 18% | [9]; at 1.2 µM -32% | [9]; at 3.7 µM -5% | [10]; [17] 23% | [11]; at 1.2 µM -29% | [11]; at 3.7 µM -28% | [11]; [17] 14% | [12]; at 1.2 µM 5% | [12]; at 3.7 µM 14% | [13]; at 1.2 µM -46% | [13]; at 3.7 µM -36% | [14]; [17] 43% | [15]; at 1.2 µM -24% | [15]; at 3.7 µM -4%
active: [1]; at 11.0 µM 96% | [1]; at 33.0 µM 93% | [1]; at 100.0 µM 87% | [2]; at 11.0 µM 79% | [2]; at 33.0 µM 93% | [2]; at 100.0 µM 89% | [4]; at 11.0 µM 94% | [4]; at 33.0 µM 92% | [4]; at 100.0 µM 87% | [5]; at 11.0 µM 93% | [5]; at 33.0 µM 93% | [5]; [18] 91% | [5]; at 50.0 µM 84.8% | [5]; at 100.0 µM 88% | [6]; at 11.0 µM 87% | [6]; at 33.0 µM 91% | [6]; [18] 93% | [6]; at 50.0 µM 88% | [6]; at 100.0 µM 85% | [7]; at 11.0 µM 91% | [7]; at 33.0 µM 91% | [7]; at 100.0 µM 87% | [8]; [18] 93% | [8]; at 50.0 µM 87.5% | [9]; at 11.0 µM 95% | [9]; at 33.0 µM 91% | [9]; at 100.0 µM 81% | [10]; [18] 92% | [10]; at 50.0 µM 83.5% | [11]; at 11.0 µM 90% | [11]; at 33.0 µM 93% | [11]; [18] 92% | [11]; at 50.0 µM 84.8% | [11]; at 100.0 µM 87% | [12]; at 11.0 µM 90% | [12]; at 33.0 µM 93% | [12]; at 100.0 µM 86% | [13]; at 11.0 µM 91% | [13]; at 33.0 µM 91% | [13]; at 100.0 µM 85% | [14]; [18] 90% | [14]; at 50.0 µM 85.1% | [15]; at 11.0 µM 94% | [15]; at 33.0 µM 93% | [15]; at 100.0 µM 89%

O=C(/C=C/c1ccsc1)c1cccs1
inactive: [1]; at 1.2 µM -16% | [1]; at 3.7 µM -18% | [1]; at 11.0 µM -9% | [1]; at 33.0 µM -12% | [2]; at 1.2 µM -33% | [2]; at 3.7 µM -41% | [2]; at 11.0 µM -35% | [2]; at 33.0 µM -35% | [2]; at 100.0 µM 17% | [3]; at 1.2 µM 5% | [3]; at 3.7 µM 11% | [3]; at 11.0 µM 21% | [3]; at 33.0 µM 54% | [4]; at 1.2 µM 3% | [4]; at 3.7 µM -2% | [4]; at 11.0 µM -4% | [4]; at 33.0 µM 10% | [5]; at 1.2 µM 21% | [5]; at 3.7 µM 19% | [5]; [17] -15% | [5]; at 11.0 µM 22% | [5]; at 33.0 µM 27% | [5]; [18] 11% | [5]; at 50.0 µM 46.6% | [6]; at 1.2 µM -3% | [6]; at 3.7 µM -7% | [6]; [17] 4% | [6]; at 11.0 µM -2% | [6]; at 33.0 µM 8% | [6]; [18] 11% | [6]; at 50.0 µM 19.9% | [7]; at 1.2 µM 3% | [7]; at 3.7 µM 0% | [7]; at 11.0 µM -8% | [7]; at 33.0 µM 9% | [8]; [17] -1% | [8]; [18] 33% | [8]; at 50.0 µM 66.6% | [9]; at 1.2 µM 4% | [9]; at 3.7 µM 14% | [9]; at 11.0 µM 3% | [9]; at 33.0 µM 5% | [10]; [17] 37% | [10]; [18] 42% | [10]; at 50.0 µM 4.55% | [11]; at 1.2 µM 1% | [11]; at 3.7 µM 28% | [11]; [17] -11% | [11]; at 11.0 µM 11% | [11]; at 33.0 µM 23% | [11]; [18] 66% | [11]; at 50.0 µM 15.2% | [16]; at 1.2 µM -24% | [16]; at 3.7 µM -36% | [16]; at 11.0 µM -31% | [16]; at 33.0 µM -29% | [13]; at 1.2 µM -15% | [13]; at 3.7 µM -23% | [13]; at 11.0 µM -24% | [13]; at 33.0 µM -17% | [14]; [17] -9% | [14]; [18] 69% | [14]; at 50.0 µM 44.6% | [15]; at 1.2 µM -3% | [15]; at 3.7 µM -5% | [15]; at 11.0 µM -12% | [15]; at 33.0 µM -6%
active: [1]; at 100.0 µM 82% | [3]; at 100.0 µM 95% | [4]; at 100.0 µM 92% | [5]; at 100.0 µM 92% | [6]; at 100.0 µM 98% | [7]; at 100.0 µM 87% | [9]; at 100.0 µM 84% | [11]; at 100.0 µM 97% | [16]; at 100.0 µM 85% | [13]; at 100.0 µM 83% | [15]; at 100.0 µM 84%
